Compound activity deposited in PubChem by SRMLSC.
Spn MK inh: inhibitors of Streptococcus pneumoniae mevalonate kinase; purified MK, PK/LDH-coupled NADH absorbance 340 nm; inhibition, % at 10 µM; 65,000 compounds, 0.48% hits; AID 555;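 active means ranked among the strongest by inhibition in the single 10 µM screen, a fixed top-ranked set picked for dose follow-up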
Fluor 339 460: intrinsic fluorescence of library compounds, ex339/em460 – biochemical, MLSMR library, data from DPM-DC assay, artefact control, profiling panel; compound autofluorescence, ex339/em460 nm, NADH buffer; hits give high values; 1 = no-compound wells, NADH background; fluorescence fold increase at 10 µM; 65,000 compounds, 5.5% hits;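 active means at 10 µM, mean starting fluorescence two-fold or more over control wells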;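 further: signal is the first read of a kinetic run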
Spn DPM-DC inh: S. pneumoniae DPM-DC inhibition. purified DPM-DC, PK/LDH coupled NADH fluorescence. calls only at 10 µM. 65,000 compounds, 0.49% hits. AID 556;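 active means the 320 compounds with the highest percent inhibition in the single-dose primary screen, excluding strongly autofluorescent ones, cut at about 32% in these data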;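 further: kinetic rate of NADH fluorescence loss reporting ADP formed by the decarboxylase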
Spn PMK inh: S. pneumoniae PMK inhibition; 65,000 compounds, 0.49% hits; AID 539; inhibition, % at 10 µM; purified PMK, PK/LDH-coupled NADH absorbance 340 nm;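 active means top-ranked compounds by inhibition in the single 10 µM screen, taking a fixed number of the strongest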;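 further: 0% = full reaction with DMSO carrier and 100% = background rate without enzyme reaction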
NADH enzymes: inhibition of NAD/NADH coupling enzymes, library profiling; coupled PK/LDH NADH assays, four targets; IC50, µM (series often up to 10 µM), for the others: at the top dose inhibition; 65,000 compounds, 0.02% hits; AID 774;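 active means single-dose screening hits from any of four coupled enzyme assays that gave an IC50 when retested across doses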;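 further: the DPM-DC format reads NADH fluorescence rather than 340 nm absorbance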
Abs 340nm: absorbance at 340 nm; compound absorbance at 340 nm, fold over control; fold change at 10 µM; 65,000 tested, under 10 active; AID 708;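 active means at 10 µM dose, initial 340 nm absorbance at least 2 fold that of control wells; inactive means change under 2 fold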;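 further: initial absorbance extrapolated from kinetic A340 decline of NADH oxidation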
Starred values were filed as active, the others as inactive; i = inactive; x = no result given; + = active, no number. Only some compounds are listed: those with a hit (about 6.5% of all), similar ones and a draw of the others.

SMILES	Spn MK inh	Fluor 339 460	Spn DPM-DC inh	Spn PMK inh	NADH enzymes	Abs 340nm
CCCCn1c2nc3ccccc3nc2c2c(=N)oc(C)nc21	10	2.2*	x	0	5%	1.1
Cc1cccn2c(=O)c(C=NCc3ccco3)c(Nc3ccc(Cl)cc3)nc12	0	1	i	10	3%	1.1
O=C(CC1Oc2ccc(Cl)cc2NC1=O)NC1CCCCCC1 (stereo not given)	9	1.1	i	10	3%	0.98
COc1ccccc1-c1c(C)c(C)nc(N)c1C#N	8	2.4*	i	8	9%	1.1
CCCOc1ccc2c3c(c(=O)oc2c1)CCCC3	11	3.8*	x	1	6%	1.1
CN(Cc1ccccc1)Cc1c[nH]c2ccccc12	0	1	i	5	10%	0.99
N#Cc1c(N)oc(-c2ccco2)c1-c1ccco1	0	2.1*	x	10	5%	1.1
COC(=O)c1[nH]c2cccc(OC)c2c1NC(=O)CCN1CCC(C)CC1	0	2	i	15	8%	1.1
COc1ccc(NC(=O)c2ccco2)cc1NC(=O)c1cc2ccccc2o1	2	1.2	i	16	7%	1.1
CC1=CC(C)(C)Nc2ccccc21	6	2.5*	i	10	6%	1
C/C(=N\O)c1c(C)c2ccccc2n1C	1	1.1	i	10	4%	1
COC(=O)c1c(-c2ccc(F)cc2)csc1NC(=O)c1ccco1	3	2*	i	0	2%	1.1
c1nc(NCCN2CCOCC2)c2sc3nc(N4CCOCC4)c4c(c3c2n1)CCC4	10	2.3*	x	0	5%	1.2
Cc1cccc(C2Nc3ccccc3C(=O)N2c2ccccc2)n1 (stereo not given)	3	2.2*	x	3	3%	1.1
CS(=O)(=O)N(CC(=O)NCc1ccncc1)c1cc(Cl)cc(Cl)c1	7	1.1	i	0	5%	1
CCOc1ccc(NC(=O)c2oc3ccccc3c2NC(=O)C2CC2)cc1	0	2.6*	i	15	5%	1.1
Cc1ccc(NC(C(N)=O)c2c(C)[nH]c(=O)[nH]c2=O)cc1 (stereo not given)	3	1.1	i	2	2%	1
CCOC(=O)N1CCN(C(=O)CCc2c(C)nc3nc(C)nn3c2C)CC1	5	1.1	i	10	5%	0.98
CCOC(=O)Nc1ccc2c(CN3C(=O)NC4(CCCC4)C3=O)cc(=O)oc2c1	0	3.3*	x	5	2%	1.1
CCN1CCN(C(c2cccs2)C(C)NC(=O)c2cccnc2)CC1 (stereo not given)	0	1.1	i	17	6%	1
CCCn1c(=NC(=O)c2ccco2)c(C(=O)OCC)cc2c(=O)n3ccccc3nc21	3	3.8*	x	1	2%	1.1
COc1ccc(OC)c(C2C(C(=O)c3ccco3)=C(O)C(=O)N2CCCN2CCOCC2)c1 (stereo not given)	12	1.1	i	7	7%	1
CCOC(=O)c1nc(-c2ccccc2)oc1N(C)C	0	4.9*	x	9	5%	1.1
COc1ccc(CCn2c(N)c(C#N)c3nc4ccccc4nc32)cc1OC	8	1.6	i	0	6%	1
Cc1ccc2[nH]c3c(NCCCN4CCCC4=O)ncnc3c2c1	7	3.8*	x	10	9%	1.1
SMILES	Spn MK inh	Fluor 339 460	Spn DPM-DC inh	Spn PMK inh	NADH enzymes	Abs 340nm
CN(C)C=Nc1ncc2c3ccccc3n(CCN(C)C)c2c1C#N	10	2.3*	i	16	16%	1.2
O=C(c1cc(-c2ccco2)on1)N1CCCc2ccccc21	50*	1.2	i	31*	29%	1
c1ccc(-c2cc3c(-n4cccc4)ncnc3o2)cc1	1	3.2*	i	5	2%	1.1
COc1ccccc1N1CCN(C(=O)CN(c2cc(C)cc(C)c2)S(C)(=O)=O)CC1	4	1.1	i	0	1%	1.1
CCCCN(C)Cc1c(C)[nH]c2ccc(OCC)cc2c1=O	2	2.1*	x	0	1%	1.1
CCCC1Cc2nc(N3CCCCC3)c(C#N)cc2CO1 (stereo not given)	9	3.6*	x	10	10%	1
CCCCc1ccc(S(=O)(=O)Nc2cc(C)on2)cc1	11	1.3	i	0	4%	1
